# Hits are enriched below; roughly 11% of the tested compounds scored in any of these assays.
# JMJD2A Tudor = inhibitors of human JMJD2A Tudor domain. O75164. Potency, µM (top dose mostly 114 µM), usual class: inhibitors. actives 4.4% (n = 390,000). AlphaScreen JMJD2A-Tudor / H3K4me3 peptide binding; note: nearly all actives have a fitted effect of over 50% in size
# VDR inhibitor = blocks the human vitamin D receptor; P11473; VDR-SRC2-3 peptide fluorescence polarization, 2 h; Potency, µM, hits mostly inhibitors; actives 0.93% (n = 400,000); AID 504847
# Target sequence (P11473 whole entry, looked up): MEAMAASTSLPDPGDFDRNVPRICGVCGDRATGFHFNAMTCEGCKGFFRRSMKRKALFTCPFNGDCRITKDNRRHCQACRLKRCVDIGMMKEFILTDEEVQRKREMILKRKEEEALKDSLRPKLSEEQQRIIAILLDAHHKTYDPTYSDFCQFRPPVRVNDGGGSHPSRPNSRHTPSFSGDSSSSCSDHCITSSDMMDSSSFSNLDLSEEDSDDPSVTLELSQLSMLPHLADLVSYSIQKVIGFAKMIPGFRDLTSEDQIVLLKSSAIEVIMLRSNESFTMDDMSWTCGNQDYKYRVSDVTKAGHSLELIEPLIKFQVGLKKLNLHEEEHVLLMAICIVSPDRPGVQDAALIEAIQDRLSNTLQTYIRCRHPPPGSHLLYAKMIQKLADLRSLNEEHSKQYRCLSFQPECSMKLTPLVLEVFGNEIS
#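 Compounds are added to VDR with labelled SRC2-3 coactivator peptide and held 2 h at room temperature. Inhibition of the VDR–peptide interaction is then read as a change in fluorescence polarization.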
# BAZ2B inh = inhibitors of human BAZ2B bromodomain; AlphaScreen BAZ2B-H3K14Ac peptide displacement; Potency, µM (top dose mostly 114 µM), hits mostly inhibitors; Q9UIF8; actives 4.4% (n = 360,000); AID 504333; note: nearly all actives have a fitted effect of over 60% in size
#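 AlphaScreen displacement: compounds (up to 110uM) incubated 30 min at room temperature with a preformed 50 nM BAZ2B/50 nM biotinylated H3K14Ac peptide complex in PBS pH 7.4 with Tween-20. Donor and acceptor beads at 10 ug/mL final added, 20 min light-protected before reading.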
# HP1b binding inh = inhibitors of HP1-beta chromodomain binding to methylated histone tails; AlphaScreen HP1-beta / biotin-H3K9me3 peptide binding; P83916; Potency, µM (titrated, usually from 114 µM), most hits filed as inhibitors; actives 0.56% (n = 390,000); note: nearly all actives have a fitted effect of over 70% in size
#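 Compound inhibition of the preformed complex between 50 nM HP1-beta and 50 nM biotinylated H3K9me3 peptide was read by AlphaScreen. Buffer was PBS pH 7.4 with 0.01% Tween-20. Incubations ran 30 min at room temperature, with 10 ug/mL donor/acceptor beads.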
# PLK1 PBD inh = blocks phosphopeptide binding to human PLK1 polo-box domain; P53350; actives 2.8% (n = 360,000); Plk1 PBD binding of FITC phosphopeptide, fluorescence polarization; Potency, µM, usual class: inhibitors; note: series mostly up to about 57 µM; nearly all actives have a fitted effect of over 65% in size
# G9a block = inhibitors of human histone lysine methyltransferase G9a; AID 504332; actives 8.8% (n = 350,000); Potency, µM (titrated, usually from 102 µM), usual class: inhibitors; Q96KQ7; G9a H3K9 monomethylation, AlphaScreen, 2 h; note: nearly all actives have a fitted effect of over 75% in size
# Target sequence (Q96KQ7 913-1193 limits assumed): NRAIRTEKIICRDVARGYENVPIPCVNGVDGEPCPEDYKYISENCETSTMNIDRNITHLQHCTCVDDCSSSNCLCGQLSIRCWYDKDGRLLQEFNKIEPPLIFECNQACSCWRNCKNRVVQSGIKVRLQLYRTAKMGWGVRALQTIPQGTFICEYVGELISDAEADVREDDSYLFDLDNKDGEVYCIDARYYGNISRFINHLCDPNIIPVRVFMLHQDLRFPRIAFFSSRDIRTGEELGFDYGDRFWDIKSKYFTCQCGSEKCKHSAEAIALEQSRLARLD
#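 Step 1: enzyme (final 20 nM) with compound, 15 min RT. Step 2: substrate peptide 500 nM and SAM 20 uM, 2 h RT. Step 3: anti-H3K9me1 antibody and AlphaScreen beads, 10 min, then plate read.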
# Numbers stand for hits; i = inactive; ? = inconclusive; nt = no result given; [ ] = another dose, or the depositor's remark. Calls come from the whole dose curve; as a rule, active = well fitted curve in the direction sought with a large enough effect; inconclusive = small, poorly fitted or top-dose-only effect, or another doubt; inactive = no such curve, though single readings can be large; an effect the other way counts as inactive or inconclusive.
SMILES,JMJD2A Tudor,VDR inhibitor,BAZ2B inh,HP1b binding inh,PLK1 PBD inh,G9a block
CCOc1cc(S(=O)(=O)n2ccnc2)ccc1Cl,i,i,79µM,i,i,?
Cc1occc1-c1nnc(SCC(=O)c2c[nH]c3ccccc23)n1C,56.2µM,i,i,i,23.8µM,39.8µM
COc1cc(OC)c(NS(=O)(=O)c2ccc3c(c2)NC(=O)CO3)cc1Cl,16µM,?,i,i,6.7µM,i
Cc1ccc(NC(=O)CN(C)C(=O)c2ccc(NS(=O)(=O)c3ccc4[nH]c(=O)[nH]c4c3)cc2)cc1,i,i,i,i,i,i[2.33 µM]
Cc1ccc(C2=NNC3(CCOC(C)(C)C3)S2)cc1 (stereo unspecified),?,i,i,i,i,28µM
CN(CC(O)CN)CC(O)CN1CCCCC1 (stereo unspecified),i,i,i,i,i,3.5µM
O=C(CN1CCN(C(=O)c2ccco2)CC1)Nc1ccc2c(c1)OCCO2,i,i,i,i,i,50.1µM
Nc1c(Nc2ccccc2)c2ccccc2oc1=O,i,i,?,i,i,50µM
COc1ccc(CCNC(=O)CC(c2ccccc2)c2cc(C)ccc2O)cc1OC (stereo unspecified),i,i,i,i,i,i[2.33 µM]
Brc1cccc(OCCCNC2CCCC2)c1,16µM,i,?,i,i,16µM
CCOc1ccccc1NC(=O)CN1C(=O)C2(SCC(=O)N2c2cccc(F)c2)c2ccccc21 (stereo unspecified),i,i,i,i,nt,i
Cc1ccc(S(=O)(=O)NCC(=O)OCC(=O)NC2CCCCC2)cc1,i,i,nt,i,i,nt
Cn1c(=O)cc(OCC(=O)NCc2ccc(F)cc2Cl)c2ccccc21,i,i,i,i,nt,i
COCCN1C(=O)C(=O)/C(=C(/O)c2cccc(OC)c2)C1c1ccncc1 (stereo unspecified),?,i,i,i,i,50µM
Cc1oncc1C(=S)Nc1ccccc1,i,i,i,i,26.7µM,?
O=C(CCCNC(=O)c1ccc(Cl)cc1)Nc1ccc(S(=O)(=O)Nc2ncccn2)cc1,i[11.4 µM],?,i,i,26.7µM,nt
CC1CCCN(S(=O)(=O)c2ccc(N3CCCCS3(=O)=O)cc2)C1 (stereo unspecified),i,i,i,i,nt,i
O=C1CC(c2ccc(F)cc2)c2c(c3ccccc3[nH]c2=O)O1 (stereo unspecified),i,i,i,i,nt,i
NS(=O)(=O)c1ccc(CCNC(=O)CNS(=O)(=O)c2cccc(Br)c2)cc1,i,i,?,i,5.32µM,i
Cc1ccc(C)c(CN2C(=O)c3ccccc3S(=O)c3ccc(C(=O)NCc4ccccc4Cl)cc32)c1 (stereo unspecified),i,?,?,i,nt,i
O=C1Cc2ccccc2C(=O)N1c1ccccc1,i,i,i,i,i,i
CN(C)C(=O)CSc1nnc2sc3ccccc3n12,i,i,i,i,i,i
Cc1ccc(C)c(Cn2c(O)c(N=NC(=S)Nc3ccccc3F)c3ccccc32)c1,?,?,i,?,24µM,?
CCN(CC)c1ccc(/C=N/Nc2ccccc2)c(O)c1,28µM,79µM,45µM,16µM,?,?
Cc1c(NC(=O)c2cccs2)cccc1-c1nc2cc(Cl)ccc2o1,i,i,i,i,nt,i
SMILES,JMJD2A Tudor,VDR inhibitor,BAZ2B inh,HP1b binding inh,PLK1 PBD inh,G9a block
N=C1/C(=C/c2ccc(OCc3ccccc3F)cc2)C(=O)N=C2SC(CC(=O)N3CCOCC3)=NN12,?,i,i,i,38µM,i
COC/C=C/C1=CC2=CC(=O)C(C)(OC(=O)c3ccco3)C(=O)C2=CO1 (stereo unspecified),nt,?,50.1µM,nt,nt,?
Cc1ccc(Cn2c(O)c(N=NC(=S)Nc3ccccc3F)c3cc(S(=O)(=O)N4CCOCC4)ccc32)cc1,i,i,i,i,i,?
COc1ccccc1OCCC(=O)NNC(=O)c1ccccc1F,i,i,i,i,i,i
O=C(NCc1ccccc1Cl)C1CCN(S(=O)(=O)c2ccc(N3CCCC3=O)cc2)CC1,?,?,i,i,12µM,i
CCOc1cccc(/C(O)=C2/C(=O)C(=O)N(Cc3cccnc3)C2c2ccco2)c1 (stereo unspecified),?,i,i,i,i,?
COc1ccc(-c2cccc(C(=O)N3CCOCC3)c2)cc1,i,i,i,i,i,i
Cc1ccc(N2C(=O)c3ccccc3C2C(=O)c2ccc(C)c(C)c2O)cc1 (stereo unspecified),50µM,i,i,?,i,nt
C(=C\c1ccccn1)/c1ccccn1,?,?,i,i,?,i
CC(C)CN(C(=O)c1cccc(S(=O)(=O)N2CCN(Cc3ccccc3)CC2)c1)C1CCS(=O)(=O)C1 (stereo unspecified),i,i,i,i,i,?
Cc1cccc(C)c1NC(=O)/C(C#N)=C/c1ccc(-c2ccc(C(=O)O)cc2)o1,i,i,?,i,i,45µM
Cc1ccc(S(=O)(=O)Nc2ccc3nc(-c4cccc(Cl)c4)oc3c2)cc1,i,i,i,i,nt,i
COc1ccc(Oc2ncc3ncc(=O)n(C)c3n2)cc1,nt,i,nt,nt,nt,i[0.501 µM]
CCN(CC)CCNS(=O)(=O)c1ccc(OC)c(Br)c1,56µM,i,i,i,i,4µM
COc1ccc(/C=C(\C#N)C(=O)Nc2cc(S(=O)(=O)N3CCOCC3)ccc2N2CCCC2)cc1,?,35µM,?,?,6.7µM,7.9µM
COC(=O)C1=C(C)N(c2ccc(OC)c(OC)c2)C(=O)/C1=C\c1cccs1,i,i,i,i,i,?
COC(=O)[C@@]12C[C@@H](CC(=O)N3CCCC3)C(=O)N(Cc3cccc4ccccc34)C1=CCC(C)(C)C2,nt,nt,nt,nt,i,nt
Cc1cc(C(=O)CSc2nc3ccc(Cl)cc3[nH]2)c(C)n1C,?,i,i,i,i,?
CCc1ccc(NC(=O)Cc2ccc(OC)cc2)cc1,nt,nt,i,nt,nt,i
O=C(NCCc1ccccc1)C1CC(=O)N(CCc2ccccc2)C1 (stereo unspecified),i,i,i,i,i,i
O=C1c2cccc(Cl)c2C(=O)c2c1cccc2N1CCCC1,?,i,nt,22µM,i,nt
Cc1cc(C)nc(N(C#N)Cc2cccc3ccccc23)n1,i,i,i,i,i,i
O=C(COC(=O)c1ccc([N+](=O)[O-])o1)Nc1ncc(Cl)cc1Cl,i,i,nt,i,i,nt
CCn1c(=S)[nH]c2cc(S(=O)(=O)N3CCCCC3)ccc21,79µM,i,i,i,27µM,?
Cn1c(=O)n(C)c2cc(NS(=O)(=O)c3ccccc3)c(NCc3ccccc3)cc21,?,i,50µM,?,nt,11µM
O=C(c1ccc2nc(N3CCCCC3)sc2c1)N1CCN(c2ccccn2)CC1,i,i,i,i,i,56.2µM
CCN1CCc2[nH]c3ccccc3c2C1,i,i,i,i,i,i
CSc1ncc(Cl)c(C(=O)Nc2nnc(SC/C=C/c3ccccc3)s2)n1,i,i,i,i,?,?
S=C(N=Nc1ccccc1)NNc1ccccc1,25.1µM,?,35.5µM,15.8µM,i,10µM

# Bioassay records (PubChem BioAssay)
